This note sets out measurements from PubChem BioAssay (Tox21).

Where “and” joins values, the source holds several entries; their conditions need not be identical. Identical values can stand only once. Inconclusive results are not listed. Where a structure was tested more than once in an assay, its records may differ in their call. Calls of active or inactive are those of the source. Calls come from the whole dose curve; as a rule, active = well fitted curve in the direction sought with a large enough effect in the repeat runs; inconclusive = weak or mixed curves; inactive = no such curve, though single readings can be large; an effect the other way counts as inactive or inconclusive.

Assay [1] is described as follows: A CellTox Green Cytotoxicity Assay to monitor cytotoxicity in HepG2 cells - 0 hour (AID 1224882). Note: nearly all actives have a fitted effect of over 35% in size. Put shortly:
(§1)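 HepG2 cells, 600/well, preincubated 5 h with CellTox Green dye, then exposed to Tox21 compounds in DMSO at 37 C for up to 40 h. Dead-cell DNA fluorescence read at the indicated time point.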

The nature of assay [2]: A CellTox Green Cytotoxicity Assay to monitor cytotoxicity in HepG2 cells - 32 hour (AID 1224883). Note: nearly all actives have a fitted effect of over 50% in size. Note: potency is the fitted concentration of half-maximal effect. The procedure, abridged: as §1
The nature of assay [3]: A CellTox Green Cytotoxicity Assay to monitor cytotoxicity in HEK293 cells - 8 hour (AID 1224884). Note: nearly all actives have a fitted effect of over 35% in size. Note: potency is the fitted concentration of half-maximal effect. The procedure, abridged: (§2)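 HEK293 cells, 600/well, were preincubated 5 hours and then exposed to compounds at 37 C for up to 40 hours. A cell-impermeant cyanine dye staining dead-cell DNA was read by fluorescence at 0, 8, 16, 24, 32 and 40 h time points.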
A short description of assay [4]: qHTS RealTime-Glo MT Cell Viability Assay in HepG2 cells - 16 hour (AID 1224885). Note: nearly all actives have a fitted effect of over 50% in size. Note: potency is the fitted concentration of half-maximal effect. Put shortly:
(§3)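 HepG2 suspension premixed with RealTime-Glo reagents is plated at 600 cells per well and left 5 h at 37 C/5% CO2. Compounds in DMSO then go in, and bioluminescence reflecting viable cell number is recorded over 40 h.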
(Quantitative high-throughput screening tests each substance at several concentrations.)

Assay [5] can be described thus: A CellTox Green Cytotoxicity Assay to monitor cytotoxicity in HEK293 cells - 16 hour (AID 1224888). Note: nearly all actives have a fitted effect of over 35% in size. Put shortly: as §2
The nature of assay [6]: qHTS RealTime-Glo MT Cell Viability Assay in HepG2 cells - 0 hour (AID 1224889). Note: nearly all actives have a fitted effect of over 50% in size. The procedure, abridged: as §3
Assay [7] can be described thus: A CellTox Green Cytotoxicity Assay to monitor cytotoxicity in HepG2 cells - 8 hour (AID 1224890). Note: nearly all actives have a fitted effect of over 45% in size. Note: potency is the fitted concentration of half-maximal effect. Put shortly: as §1
A short description of assay [8]: qHTS RealTime-Glo MT Cell Viability Assay in HEK293 cells - 24 hour (AID 1224886). Note: nearly all actives have a fitted effect of over 50% in size. Note: potency is the fitted concentration of half-maximal effect. The procedure, abridged:
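Reads taken at 0, 8, 16, 24, 32 and 40 h from the same wells. HEK293 cells (600/well) carried RealTime-Glo reagents from seeding, with compound added after a 5 h settle at 37 C.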

The nature of assay [9]: qHTS RealTime-Glo MT Cell Viability Assay in HEK293 cells - 8 hour (AID 1224887). Put shortly:
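600 cells/well were plated with the nonlytic NanoLuc/prosubstrate reagent, pre-incubated 5 h, then given 23 nL of compound in DMSO. Incubation at 37 C for 40 h, with luminescence from viable-cell-reduced substrate read repeatedly from 0 h.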

In the case of `COC(=O)N(OC)c1ccccc1COc1ccn(-c2ccc(Cl)cc2)n1`, the Potency result in [1], in [2], in [3], in [4], in assay [5] and in assay [6] was “inactive” in each case. Also, the Potency entry in assay [7] was “inactive”.

`CCOP(=O)(OCC)Oc1nc(Cl)c(Cl)cc1Cl`: the Potency entry in assay [1], in assay [3], in [4], in [8], in assay [9] and in assay [5] was “inactive” throughout. The Potency entry in [6] and in assay [7] was “inactive” throughout.

`COP(=O)(OC)Oc1ccc([N+](=O)[O-])cc1`: the Potency result in assay [1], in assay [2], in assay [3], in assay [4], in assay [8] and in [9] was “inactive” in each case. For the same molecule, the Potency entry in [5] and in assay [7] was “inactive” in each case.

In the case of `O.O.O.O.O.O.O=S(=O)([O-])[O-].[Ni+2]`, the Potency result in assay [1], in [2], in assay [3], in [4], in assay [8] and in [9] was “inactive” throughout. The Potency entry in [5] and in assay [7] was “inactive” each time.

As for `O=C(Nc1ccc(F)cc1F)c1cccnc1Oc1cccc(C(F)(F)F)c1`, the Potency result in [1], in assay [4], in assay [8], in assay [9], in [5] and in assay [6] was “inactive” in each case. In addition, the Potency entry in assay [7] was “inactive”.

Regarding `O=[N+]([O-])c1ccc(Cl)c(Cl)c1Cl`, the Potency entry in assay [1], in assay [2], in assay [3], in assay [4], in [8] and in assay [9] was “inactive” each time. The Potency result in assay [6] and in assay [7] was “inactive” in each case.

Turning to `Brc1ccc(Oc2ccc(Br)cc2Br)c(Br)c1`, the Potency entry in assay [1], in [2], in [3], in assay [4], in assay [5] and in assay [7] was “inactive” throughout. Besides, the Potency in assay [8] is 49 µM (active).

Regarding `CC(Cl)CCl` (stereo not drawn), the Potency result in [1], in assay [3], in assay [4], in assay [8], in [9] and in assay [5] was “inactive” each time. Further, the Potency result in assay [6] was “inactive”.

For the molecule `C=CCOC(=O)c1ccccc1N`, the Potency result in [1], in assay [3], in assay [4], in assay [8], in assay [5] and in [6] was “inactive” in each case.

Consider `Clc1ccc(C2(Cn3cncn3)OCCO2)c(Cl)c1`, for which the Potency entry in assay [1], in [3], in [4], in [8], in assay [9] and in [5] was “inactive” throughout. Moreover, the Potency result in assay [6] and in [7] was “inactive” each time.

For `C=CCBr`, the Potency result in [1], in assay [2], in assay [3], in assay [4], in assay [8] and in [9] was “inactive” each time. Further, the Potency entry in assay [5] and in [7] was “inactive” each time.

On to `CCOP(=S)(NC(C)C)Oc1ccccc1C(=O)OC(C)C` (stereo not drawn), for which the Potency result in assay [1], in assay [2] and in [5] was “inactive” in each case.

With `CCOP(=S)(OCC)SC(CCl)N1C(=O)c2ccccc2C1=O` (stereo not drawn), the Potency result in [1], in assay [3], in assay [4], in assay [8], in assay [9] and in assay [5] was “inactive” throughout.

For the molecule `NC1CCC(CC2CCC(N)CC2)CC1` (stereo not drawn), the Potency result in assay [1], in assay [2], in assay [3], in assay [4], in assay [9] and in assay [5] was “inactive” each time. In addition, the Potency result in [6] and in assay [7] was “inactive” throughout.

`Cc1cnc2c(C(=O)O)c(Cl)ccc2c1`: the Potency result in assay [1], in [3], in [4], in assay [8], in assay [9] and in assay [5] was “inactive” each time. Moreover, the Potency entry in assay [6] and in [7] was “inactive” in each case.

On to `CC1(C)C(C=C(Cl)Cl)C1C(=O)OC(C#N)c1ccc(F)c(Oc2ccccc2)c1` (stereo not drawn), for which the Potency result in [1], in assay [2], in assay [3], in assay [8], in assay [5] and in assay [6] was “inactive” throughout. For the same molecule, the Potency result in assay [7] is “inactive”.

`CCc1cccc(C)c1N(C(=O)CCl)[C@@H](C)COC`: the Potency result in [1], in assay [8] and in [9] was “inactive” throughout. In addition, the Potency in assay [2] was 43.6 µM (active).

Regarding `O=[N+]([O-])C(Br)Br`, the Potency result in assay [1], in [3], in assay [4], in assay [6] and in [7] was “inactive” throughout. Moreover, the Potency in [8] is 55 µM (active).

For `CCCCN(CCCC)C(=S)S`, the Potency result in assay [1], in assay [3], in assay [4], in assay [8], in [9] and in assay [5] was “inactive” each time. Besides, in assay [7], the Potency entry is “inactive”.

In the case of `CCCCCCCCCCCCCCn1cc[n+](C)c1`, the Potency entry in assay [1] and in [6] was “inactive” in each case. For the same molecule, the Potency is 21.9 µM (active) and 24.3 µM (active) and inactive in [2]; 55 µM (active) and 54.4 µM (active) and inactive in assay [3]; 39 µM (active) and 54.4 µM (active) and inactive in assay [4]; 7.78 µM (active) and 8.62 µM (active) in [8]; 39 µM (active) and 48.5 µM (active) and inactive in assay [7].
